From PubChem
Rows were chosen to be rich in hits. Some 2.2% of all compounds tested hit in one or more screens of this group.
VLA-4 inh – inhibition in a human VLA-4 binding assay. P13612. VLA-4 expressing cells, ligand binding flow cytometry. inhibition, % (about 7 µM as worked out from the volumes in the protocol). 0.2% of 330,000 active. AID 2557; in the data active = inhibition above about 50%
Target sequence (P13612 whole entry, looked up): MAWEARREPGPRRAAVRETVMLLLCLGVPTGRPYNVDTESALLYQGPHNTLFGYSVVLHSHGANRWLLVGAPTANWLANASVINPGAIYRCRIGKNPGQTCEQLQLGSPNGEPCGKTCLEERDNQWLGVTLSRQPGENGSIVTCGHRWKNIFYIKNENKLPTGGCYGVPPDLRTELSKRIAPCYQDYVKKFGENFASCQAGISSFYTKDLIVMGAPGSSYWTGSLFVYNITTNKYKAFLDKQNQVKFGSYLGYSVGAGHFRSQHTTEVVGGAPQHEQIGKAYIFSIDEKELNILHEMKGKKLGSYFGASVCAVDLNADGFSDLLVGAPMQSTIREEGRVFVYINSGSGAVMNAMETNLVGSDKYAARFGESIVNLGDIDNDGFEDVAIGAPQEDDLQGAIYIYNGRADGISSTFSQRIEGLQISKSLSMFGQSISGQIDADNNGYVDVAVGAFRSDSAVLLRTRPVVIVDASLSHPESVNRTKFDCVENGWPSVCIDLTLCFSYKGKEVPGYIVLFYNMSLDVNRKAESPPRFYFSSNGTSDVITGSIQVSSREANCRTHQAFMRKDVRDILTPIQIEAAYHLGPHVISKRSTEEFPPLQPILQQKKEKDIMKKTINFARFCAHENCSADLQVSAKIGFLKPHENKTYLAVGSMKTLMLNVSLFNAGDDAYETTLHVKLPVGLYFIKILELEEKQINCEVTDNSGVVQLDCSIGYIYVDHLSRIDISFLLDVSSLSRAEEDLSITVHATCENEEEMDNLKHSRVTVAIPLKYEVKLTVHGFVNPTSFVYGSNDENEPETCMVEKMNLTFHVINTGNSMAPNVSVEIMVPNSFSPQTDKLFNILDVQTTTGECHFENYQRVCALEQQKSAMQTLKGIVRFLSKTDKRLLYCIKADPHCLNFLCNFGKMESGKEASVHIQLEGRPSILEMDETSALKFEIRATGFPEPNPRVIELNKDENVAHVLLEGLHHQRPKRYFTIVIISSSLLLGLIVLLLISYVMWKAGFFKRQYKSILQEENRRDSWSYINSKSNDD
MEKK3 PB1 HTS – raises or lowers MEK5 binding to the human MEKK3 PB1 domain. binding response (% of control), % at 10 µM. bead-based flow cytometry, Alexa488-MEK5 binding to MEKK3; actives lie on both sides; 0 = blocked by unlabeled MEK5, 100 = vehicle. 1.4% of 290,000 active. Q99759;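 active = binding response more than 3 SD above or below the average of its plate-row segment, actives on both sides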;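 also: Alexa488 bead fluorescence after subtracting the streptavidin-only scavenger bead signal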
MEKK2 WT-MEK5 – raises or lowers MEK5 binding to wildtype human MEKK2 PB1 domain. bead flow cytometry, Alexa488-MEK5 binding to MEKK2 WT; actives lie on both sides. 1.1% of 290,000 active. binding response (% of control), % at 10 µM; in the data active = binding response below about 67% or above about 130%
MEKK2mut PB1 HTS – signal of MEK5 binding to mutant human MEKK2 PB1 domain. AID 1530. 0.35% of 290,000 active. percent response, % at 10 µM. bead flow cytometry, Alexa488-MEK5 binding to MEKK2 mutant; in the data active = percent response above about 24%, passing the limit was not always enough
MEKK2wt confirm – raises or lowers MEK5 binding to wildtype human MEKK2, retest; shares compounds with MEKK3 PB1 HTS; bead flow cytometry, Alexa488-MEK5 binding to MEKK2 WT; actives lie on both sides; binding response (% of control), % at 10 µM; 2.4% of 5,900 active; AID 1892; in the data active = binding response below about 16% or above about 210%; inactive = in between
MEKK2mut-MEK5 – signal of MEK5 binding to mutant human MEKK2, retest; shares compounds with MEKK3 PB1 HTS; bead flow cytometry, Alexa488-MEK5 binding to MEKK2 mutant; percent response, % at 10 µM; 2% of 5,900 active; AID 1893; in the data active = percent response mostly above about 71%, no sharp cut-off; inactive = mostly below about 38%;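 also: higher means compound restores mutant binding toward wildtype level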
MEKK3 confirm – MEKK3-MEK5 PB1 inhibition, single concentration confirmation. shares compounds with MEKK3 PB1 HTS. bead flow cytometry, Alexa488-MEK5 binding to MEKK3; stronger effect = lower value. binding response (% of control), % at 10 µM. 1.8% of 5,900 active. AID 1894;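 active = binding response below 72% of control, or above a set upper limit, though filed actives all read lower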;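 also: 100% = DMSO only wells and 0% = binding blocked by excess unlabeled MEK5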
Starred values were filed as active, the others as inactive; [ ] = another dose, or the depositor's remark.

What do the screens show for `CCOC(=O)C(NC(=O)CCl)(Nc1sc(C)c(CC)c1C#N)C(F)(F)F` (configuration not stated)?
VLA-4 inh: -4; MEKK3 PB1 HTS: 147*; MEKK2 WT-MEK5: 109; MEKK2mut PB1 HTS: 3; MEKK2wt confirm: 99; MEKK2mut-MEK5: 1; MEKK3 confirm: 98

How did CCCn1c(SCC(=O)N2c3ccccc3Sc3ccccc32)nc2ccccc21 do in these assays?
VLA-4 inh: 11; MEKK3 PB1 HTS: 150*; MEKK2 WT-MEK5: 107; MEKK2mut PB1 HTS: 0; MEKK2wt confirm: 97; MEKK2mut-MEK5: -5; MEKK3 confirm: 104

Results for Cc1cc(Cl)ccc1OCCCC(=O)Nc1ccc(S(=O)(=O)Nc2ncccn2)cc1 ?
VLA-4 inh: 16; MEKK3 PB1 HTS: 103; MEKK2 WT-MEK5: 100; MEKK2mut PB1 HTS: 2

What do the screens show for `COc1ccc(C(CC(=O)O)N2C(=O)CCC2=O)cc1` (configuration not stated)?
VLA-4 inh: 9; MEKK3 PB1 HTS: 102; MEKK2 WT-MEK5: 103; MEKK2mut PB1 HTS: 3

What do the screens show for `Cc1cnnn1-c1ccc(C(=O)CCl)cc1`?
VLA-4 inh: -18; MEKK3 PB1 HTS: 102; MEKK2 WT-MEK5: 148*; MEKK2mut PB1 HTS: 14; MEKK2wt confirm: 152; MEKK2mut-MEK5: 24; MEKK3 confirm: 104

Results for Cc1ccnn1CCC(=O)O ?
VLA-4 inh: 5; MEKK3 PB1 HTS: 129*; MEKK2 WT-MEK5: 113; MEKK2mut PB1 HTS: 29; MEKK2wt confirm: 102; MEKK2mut-MEK5: 3; MEKK3 confirm: 102

Results for CC(C)Cc1nnc(NC(=O)CSc2nc(-c3ccccc3)cc(=O)[nH]2)s1 ?
VLA-4 inh: 10; MEKK3 PB1 HTS: 67; MEKK2 WT-MEK5: 70; MEKK2mut PB1 HTS: -33

Results for Cc1ccc(CSc2nnc(CCCCCNC(=O)OC(C)(C)C)o2)cc1 ?
VLA-4 inh: 12; MEKK3 PB1 HTS: 97; MEKK2 WT-MEK5: 101; MEKK2mut PB1 HTS: 6

Results for Cc1cnc(C(=O)OCC(=O)Nc2ccccc2[N+](=O)[O-])cn1 ?
VLA-4 inh: 6

What do the screens show for `COC(=O)CSc1nc(SCc2ccccc2Cl)nc2c1CCCC2`?
VLA-4 inh: 0; MEKK3 PB1 HTS: 92; MEKK2 WT-MEK5: 95; MEKK2mut PB1 HTS: -3

What do the screens show for `COc1cc(-c2nc(C(=O)NC3CCN(Cc4ccccc4)CC3)cc3c2[nH]c2ccccc23)cc(OC)c1OC`?
VLA-4 inh: -14; MEKK3 PB1 HTS: 105; MEKK2 WT-MEK5: 147*; MEKK2mut PB1 HTS: 21; MEKK2wt confirm: 170; MEKK2mut-MEK5: 47; MEKK3 confirm: 107

What do the screens show for `COc1cc([N+](=O)[O-])cc2cc(C(=O)NC(C)(C)C)c(=O)oc12`?
VLA-4 inh: 8; MEKK3 PB1 HTS: 106; MEKK2 WT-MEK5: 108; MEKK2mut PB1 HTS: 9

Results for CCCN1CCN(CCCNC(=O)c2cc3c(=O)[nH]c4ccc(C)cc4c3s2)CC1 ?
VLA-4 inh: 5; MEKK3 PB1 HTS: 67*[inhibitor]; MEKK2 WT-MEK5: 75; MEKK2mut PB1 HTS: -9; MEKK2wt confirm: 108; MEKK2mut-MEK5: -4; MEKK3 confirm: 101

Results for Cc1cc(C)n(-c2ccc(S(=O)(=O)N3CCOCC3)cc2[N+](=O)[O-])n1 ?
VLA-4 inh: 11; MEKK3 PB1 HTS: 101; MEKK2 WT-MEK5: 103; MEKK2mut PB1 HTS: 0

What do the screens show for `COC(=O)/C=C1\S/C(=N/N=C/c2ccccc2)NC1=O`?
VLA-4 inh: 16; MEKK3 PB1 HTS: 139*; MEKK2 WT-MEK5: 107; MEKK2mut PB1 HTS: 1; MEKK2wt confirm: 94; MEKK2mut-MEK5: -5; MEKK3 confirm: 97

What do the screens show for `CCN1CCN(Cc2ccc(NC(=O)c3cc(NC(=O)c4ccno4)cc(OC)c3)cc2C(F)(F)F)CC1`?
VLA-4 inh: 23; MEKK3 PB1 HTS: 76; MEKK2 WT-MEK5: 111; MEKK2mut PB1 HTS: 6

What do the screens show for `COc1ccc(N(CC(=O)NCc2ccc(C)cc2)S(=O)(=O)c2c(C)[nH]c(=O)[nH]c2=O)cc1`?
VLA-4 inh: -20; MEKK3 PB1 HTS: 100; MEKK2 WT-MEK5: 104; MEKK2mut PB1 HTS: 3

How did Cc1c(C(=O)NCc2ccc3c(c2)cc(C)n3C)cccc1[N+](=O)[O-] do in these assays?
VLA-4 inh: -1; MEKK3 PB1 HTS: 73*[inhibitor]; MEKK2 WT-MEK5: 89; MEKK2mut PB1 HTS: -5; MEKK2wt confirm: 98; MEKK2mut-MEK5: -10; MEKK3 confirm: 98

Results for CC1CC(=O)C2=C(C1)Nc1ccccc1SC2c1ccc(F)cc1 (configuration not stated) ?
VLA-4 inh: -7; MEKK3 PB1 HTS: 130*; MEKK2 WT-MEK5: 106; MEKK2mut PB1 HTS: 1; MEKK2wt confirm: 99; MEKK2mut-MEK5: 2; MEKK3 confirm: 106

What do the screens show for `O=C(/C=C/c1ccccc1Cl)Nc1ccc(-c2nnc3n2CCCCC3)cc1`?
VLA-4 inh: 0; MEKK3 PB1 HTS: 137*; MEKK2 WT-MEK5: 102; MEKK2mut PB1 HTS: 1; MEKK2wt confirm: 103; MEKK2mut-MEK5: 5; MEKK3 confirm: 107

Results for O=C(CSc1nnc(-c2cccnc2)s1)Nc1cccc(C(=O)O)c1 ?
VLA-4 inh: 0; MEKK3 PB1 HTS: 158*; MEKK2 WT-MEK5: 111; MEKK2mut PB1 HTS: 0; MEKK2wt confirm: 98; MEKK2mut-MEK5: -4; MEKK3 confirm: 98

Results for CCOc1ccc(N(CC(=O)NC2CCCCC2)C(=O)CCC(=O)Nc2ccccn2)cc1 ?
VLA-4 inh: -7; MEKK3 PB1 HTS: 104; MEKK2 WT-MEK5: 104; MEKK2mut PB1 HTS: 2

Results for CCOC(=O)C1=C(Nc2ccc(Cl)cc2)OCC1=O ?
VLA-4 inh: 7; MEKK3 PB1 HTS: 96; MEKK2 WT-MEK5: 95; MEKK2mut PB1 HTS: -5

Results for Cc1nc(N2CCN(c3ccc(Cl)cc3)CC2)[nH]c(=O)c1C ?
VLA-4 inh: -4; MEKK3 PB1 HTS: 100; MEKK2 WT-MEK5: 107; MEKK2mut PB1 HTS: 6

How did CCN(CC)S(=O)(=O)c1ccc(O)c(C(=O)OCC(=O)NC23CC4CC(CC(C4)C2)C3)c1 do in these assays?
VLA-4 inh: -12

What do the screens show for `N#C/C(=C\c1ccc([N+](=O)[O-])o1)c1nc2ccccc2[nH]1`?
VLA-4 inh: inactive; MEKK3 PB1 HTS: 103; MEKK2 WT-MEK5: 87; MEKK2mut PB1 HTS: -2
